Drawing on PubChem BioAssay (Tox21), this text covers Potency for 5 compounds.

Results filed as inconclusive are left out. Entries that show only a call come without a potency. The source made the active and inactive calls. The call rests on the fitted dose curve; in most records, active means well fitted cell-killing curve with a large enough effect in the repeat runs; inconclusive means weak or mixed curves, or effect the other way; inactive means flat fitted curve, though single readings scatter.

Assay [1] in a line: cAMP Responsive Elements (CRE) small molecule antagonists, cell-based qHTS assay: qHTS cell viability counter screen (AID 2060913). Further: nearly all actives have a fitted effect of over 40% in size. Conditions: CRE-bla HEK293T viability, CellTiter-Glo luminescence, 5 h; series mostly up to 92.4 µM. The gist of the method: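 HEK293T CRE-bla, 2,000 cells/well, 18 h preincubation; cpd in DMSO + NKH477 0.25 uM final, 3 h 37 C/5% CO2; LiveBLAzer 2 h RT, then CellTiter-Glo 30 min RT, luminescence.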
(In general: In qHTS, concentration-response curves come from the screen itself.)

A short description of assay [2]: cAMP Responsive Elements (CRE) small molecule agonists, cell-based qHTS assay: qHTS cell viability counter screen (AID 2060914).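 Further: viability read after 3 h of compound exposure; nearly all actives have a fitted effect of over 50% in size.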 Conditions: CRE-bla HEK293T viability, CellTiter-Glo luminescence, 5 h; series mostly up to 92.4 µM. The gist of the method:
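Cells are seeded and incubated 18 h, treated with compounds in DMSO for 3 h, read for the bla reporter, then given CellTiter-Glo; luminescence is measured after 30 min at room temperature.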

In the case of `COC(=O)c1ccccc1Cl`, the Potency result in assay [1] and in assay [2] was “inactive” in each case.

Take `C[C@@H]1C[C@H]2[C@@H]3CCC4=CC(=O)C=C[C@]4(C)[C@@]3(F)[C@@H](O)C[C@]2(C)[C@H]1C(=O)CO`: the Potency entry in assay [1] and in assay [2] was “inactive” throughout.

Turning to `CC(=O)CC(N)=O`, the Potency result in assay [1] and in assay [2] was “inactive” each time.

Regarding `NCC1CCC(C(=O)Oc2ccc(CCC(=O)O)cc2)CC1` (stereo not given), the Potency result in assay [1] and in assay [2] was “inactive” throughout.

For `CC(C)(O)c1coc(S(=O)(=O)NC(=O)Nc2c3c(cc4c2CCC4)CCC3)c1`, the Potency entry in assay [1] and in assay [2] was “inactive” in each case.
